# How the values were obtained:
# Test in all cases: PBM binding z-score (relative to random genomic background probes); higher = stronger binding; sequences stand for … in GC…GCGATTGACAGCGTAGAATGAAGG
# [1] = tested on: FXR:RXRa (NR concentration 270 nM, RXRa partner concentration 90 nM)
# Outline: (§1)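 Custom Agilent 4×180K protein-binding microarrays carried double-stranded probes, each with a 34-nt variable region. These regions held direct-repeat seeds, single-nucleotide variants, half-site ablations and random human genomic background sequences. Ligand-free nuclear receptor dimers were incubated on the arrays for 1 h, antibodies against each partner (one per run) detected binding, and scanned fluorescence was regression-normalized. Binding z-scores take the random background probes as reference.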
# [2] = tested on: LXRa:RXRa (NR concentration 270 nM, RXRa partner concentration 90 nM)
# Outline: as §1
# [3] = tested on: LXRa homodimer (NR concentration 270 nM)
# Outline: as §1
# [4] = tested on: LXRb:RXRa (NR concentration 270 nM, RXRa partner concentration 90 nM)
# Outline: as §1
# [5] = tested on: LXRb homodimer (NR concentration 270 nM)
# Outline: as §1
# [6] = tested on: PPARa:RXRa (NR concentration 270 nM, RXRa partner concentration 90 nM)
# Outline: as §1
# [7] = tested on: PPARg:RXRa (NR concentration 180 nM, RXRa partner concentration 90 nM)
# Outline: as §1
# [8] = tested on: PPARg:RXRa 270nM:90nM, anti-RXR (NR concentration 270 nM, RXRa partner concentration 90 nM)
# Outline: as §1
# [9] = tested on: PPARg:RXRa 30nM:10nM, anti-RXR (NR concentration 30 nM, RXRa partner concentration 10 nM)
# Outline: as §1
# [10] = tested on: PPARg:RXRa 90nM:30nM, anti-RXR (NR concentration 90 nM, RXRa partner concentration 30 nM)
# Outline: as §1
# [11] = tested on: PPARg:RXRa DBDmut IVT, anti-RXR (DBD mutation: RXRa K156A/R161A, NR concentration 270 nM, RXRa partner concentration 90 nM)
# Outline: as §1
# [12] = tested on: PPARg:RXRa IVT, anti-PPARg (NR concentration 270 nM, RXRa partner concentration 90 nM)
# Outline: as §1
# [13] = tested on: PPARg DBDmut:RXRa IVT, anti-PPARg (DBD mutation: PPARg1 K132A/R137A, NR concentration 270 nM, RXRa partner concentration 90 nM)
# Outline: as §1
# [14] = tested on: PPARg DBDmut IVT, anti-PPARg (DBD mutation: PPARg1 K132A/R137A, NR concentration 270 nM)
# Outline: as §1
# [15] = tested on: PPARg homodimer (NR concentration 180 nM)
# Outline: as §1
# [16] = tested on: PXR:RXRa (NR concentration 270 nM, RXRa partner concentration 90 nM)
# Outline: as §1
# [17] = tested on: PXR homodimer (NR concentration 270 nM)
# Outline: as §1
# [18] = tested on: RARa:RXR (NR concentration 270 nM, RXRa partner concentration 90 nM)
# Outline: as §1
# [19] = tested on: RARa homodimer (NR concentration 270 nM)
# Outline: as §1
# [20] = tested on: RARb:RXRa (NR concentration 270 nM, RXRa partner concentration 90 nM)
# Outline: as §1
sequence,measurement,setting,value
CCTCGGAGGACAACAGGAGGTCAGAGCCGCCAGA,PBM binding z-score,[1],0.835
same,PBM binding z-score,[2],2.03
same,PBM binding z-score,[3],1.67
same,PBM binding z-score,[4],1.17
same,PBM binding z-score,[5],-0.539
same,PBM binding z-score,[6],1.92
same,PBM binding z-score,[7],0.457
same,PBM binding z-score,[8],0.136
same,PBM binding z-score,[9],-0.412
same,PBM binding z-score,[10],-0.258
same,PBM binding z-score,[11],-0.218
same,PBM binding z-score,[12],0.369
same,PBM binding z-score,[13],-1.41
same,PBM binding z-score,[14],-1.45
same,PBM binding z-score,[15],1.21
same,PBM binding z-score,[16],1.72
same,PBM binding z-score,[17],0.183
same,PBM binding z-score,[18],1.99
same,PBM binding z-score,[19],-0.021
same,PBM binding z-score,[20],2.92
TCTATTAGTTGAAGAGCAACCGACGAGTCCGTTT,PBM binding z-score,[1],0.119
same,PBM binding z-score,[2],0.663
same,PBM binding z-score,[3],-0.0692
same,PBM binding z-score,[4],0.436
same,PBM binding z-score,[5],0.0793
same,PBM binding z-score,[6],0.395
same,PBM binding z-score,[7],-0.0464
same,PBM binding z-score,[8],1.45
same,PBM binding z-score,[9],3.13
same,PBM binding z-score,[10],2.28
same,PBM binding z-score,[11],2.11
same,PBM binding z-score,[12],-0.0307
same,PBM binding z-score,[13],-0.198
same,PBM binding z-score,[14],0.372
same,PBM binding z-score,[15],0.184
same,PBM binding z-score,[16],0.265
same,PBM binding z-score,[17],0.467
same,PBM binding z-score,[18],-0.0573
same,PBM binding z-score,[19],0.544
same,PBM binding z-score,[20],0.129
CAAGACAGGTGAGAAGGTAACTCAGCCTCGATTA,PBM binding z-score,[1],0.353
same,PBM binding z-score,[2],0.452
same,PBM binding z-score,[3],-0.0734
same,PBM binding z-score,[4],0.183
same,PBM binding z-score,[5],0.194
same,PBM binding z-score,[6],0.791
same,PBM binding z-score,[7],0.815
same,PBM binding z-score,[8],0.902
same,PBM binding z-score,[9],0.302
same,PBM binding z-score,[10],0.808
same,PBM binding z-score,[11],0.761
same,PBM binding z-score,[12],1.21
same,PBM binding z-score,[13],-0.174
same,PBM binding z-score,[14],-0.268
same,PBM binding z-score,[15],0.64
same,PBM binding z-score,[16],0.215
same,PBM binding z-score,[17],0.678
same,PBM binding z-score,[18],0.355
same,PBM binding z-score,[19],0.384
same,PBM binding z-score,[20],0.867
TAGCCTACGTCATGCGGGCCAGTATAGTGTCGGC,PBM binding z-score,[1],-0.993
same,PBM binding z-score,[2],-0.942
same,PBM binding z-score,[3],-0.548
same,PBM binding z-score,[4],-1.15
same,PBM binding z-score,[5],-0.753
same,PBM binding z-score,[6],-0.592
same,PBM binding z-score,[7],0.156
same,PBM binding z-score,[8],-0.778
same,PBM binding z-score,[9],-0.767
same,PBM binding z-score,[10],-0.769
same,PBM binding z-score,[11],-0.258
same,PBM binding z-score,[12],-0.361
same,PBM binding z-score,[13],-0.565
same,PBM binding z-score,[14],-0.82
same,PBM binding z-score,[15],-1.11
same,PBM binding z-score,[16],-0.921
same,PBM binding z-score,[17],-1.11
same,PBM binding z-score,[18],-0.886
same,PBM binding z-score,[19],-1.36
same,PBM binding z-score,[20],-0.527
TCGAGTAGGTTACCAATTGGGCATTCAGCTTTCT,PBM binding z-score,[1],0.0774
same,PBM binding z-score,[2],0.268
same,PBM binding z-score,[3],-0.567
same,PBM binding z-score,[4],0.437
same,PBM binding z-score,[5],-0.954
same,PBM binding z-score,[6],0.973
same,PBM binding z-score,[7],-0.0221
same,PBM binding z-score,[8],1.3
same,PBM binding z-score,[9],0.909
same,PBM binding z-score,[10],1.06
same,PBM binding z-score,[11],3.77
same,PBM binding z-score,[12],2.73
same,PBM binding z-score,[13],-0.446
same,PBM binding z-score,[14],-0.0338
same,PBM binding z-score,[15],-0.44
same,PBM binding z-score,[16],0.0575
same,PBM binding z-score,[17],-0.745
same,PBM binding z-score,[18],0.253
same,PBM binding z-score,[19],-0.895
same,PBM binding z-score,[20],0.606
CCTTACGGGTCACGAGGTTATTGCACGACGAGCG,PBM binding z-score,[1],6.84
same,PBM binding z-score,[2],4.54
same,PBM binding z-score,[3],0.946
same,PBM binding z-score,[4],4.15
same,PBM binding z-score,[5],0.296
same,PBM binding z-score,[6],6.08
same,PBM binding z-score,[7],7.34
same,PBM binding z-score,[8],6.45
same,PBM binding z-score,[9],3.32
same,PBM binding z-score,[10],5.41
same,PBM binding z-score,[11],4.41
same,PBM binding z-score,[12],5.61
same,PBM binding z-score,[13],1.02
same,PBM binding z-score,[14],0.757
same,PBM binding z-score,[15],3.66
same,PBM binding z-score,[16],4.88
same,PBM binding z-score,[17],0.56
same,PBM binding z-score,[18],6.61
same,PBM binding z-score,[19],1.28
same,PBM binding z-score,[20],4.57
GCTAGTTGGTCAGTAACAGGTCACACACCGGTCG,PBM binding z-score,[1],0.984
same,PBM binding z-score,[2],1.45
same,PBM binding z-score,[3],1.48
same,PBM binding z-score,[4],1.39
same,PBM binding z-score,[5],-0.167
same,PBM binding z-score,[6],2.06
same,PBM binding z-score,[7],0.82
same,PBM binding z-score,[8],1.12
same,PBM binding z-score,[9],-0.211
same,PBM binding z-score,[10],0.627
same,PBM binding z-score,[11],0.713
same,PBM binding z-score,[12],1.57
same,PBM binding z-score,[13],-0.131
same,PBM binding z-score,[14],0.285
same,PBM binding z-score,[15],1.45
same,PBM binding z-score,[16],1.85
same,PBM binding z-score,[17],0.169
same,PBM binding z-score,[18],2.32
same,PBM binding z-score,[19],1.15
same,PBM binding z-score,[20],2.24
